In PubChem BioAssay (NCATS):
Inconclusive results are not listed. Calls of active or inactive are those of the source. Unless noted, calls follow the shape of the dose curve; as a rule, active = well fitted curve in the direction sought with a large enough effect; inconclusive = small, poorly fitted or top-dose-only effect, or another doubt; inactive = no such curve, though single readings can be large; an effect the other way counts as inactive or inconclusive.

Columns and labels:
[1] = qHTS assay for measurement of the activity of small molecule inhibitors on Zika virus induced Caspase-3 activity in human iPSC derived neural progenitor cells (hNPCs) (AID 1224857); also: nearly all actives have a fitted effect of over 65% in size; also: potency is read from the fitted curve at half-maximal effect
Method in brief: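 Human iPSC-derived neural progenitor cells pretreated 1 hr with compounds, then infected with Zika virus (2 FFU/cell) for 6 hours at 37 C. Caspase-3/7 measured by Caspase-Glo luminescence; % inhibition calculated from induction scaled to uninfected (0%) and infected (100%) wells.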

[2] = Natriuretic polypeptide receptor (hNpr1) antagonism - Pilot counterscreen GloSensor control cell line (AID 1347045; calls by dose curve; also: potency is read from the fitted curve at half-maximal effect)
Method in brief: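 Control counterscreen: luciferase cGMP-biosensor HEK293 cells (no Npr1) received compound for 30 min at room temperature after GloSensor substrate loading. Luminescence was measured before and 20 min after soluble guanylyl cyclase activation by 50 uM nitroprusside.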

[3] = target: Atrial natriuretic peptide receptor 1 (Homo sapiens) (UniProt P16066); experiment: Natriuretic polypeptide receptor (hNpr1) antagonism - Pilot screen (AID 1347049; calls by dose curve;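 also: agonist-evoked cGMP luminescence read 20 min after hNppA addition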; also: potency is read from the fitted curve at half-maximal effect)
Sequence of Atrial natriuretic peptide receptor 1 (Homo sapiens) (P16066 whole entry, looked up): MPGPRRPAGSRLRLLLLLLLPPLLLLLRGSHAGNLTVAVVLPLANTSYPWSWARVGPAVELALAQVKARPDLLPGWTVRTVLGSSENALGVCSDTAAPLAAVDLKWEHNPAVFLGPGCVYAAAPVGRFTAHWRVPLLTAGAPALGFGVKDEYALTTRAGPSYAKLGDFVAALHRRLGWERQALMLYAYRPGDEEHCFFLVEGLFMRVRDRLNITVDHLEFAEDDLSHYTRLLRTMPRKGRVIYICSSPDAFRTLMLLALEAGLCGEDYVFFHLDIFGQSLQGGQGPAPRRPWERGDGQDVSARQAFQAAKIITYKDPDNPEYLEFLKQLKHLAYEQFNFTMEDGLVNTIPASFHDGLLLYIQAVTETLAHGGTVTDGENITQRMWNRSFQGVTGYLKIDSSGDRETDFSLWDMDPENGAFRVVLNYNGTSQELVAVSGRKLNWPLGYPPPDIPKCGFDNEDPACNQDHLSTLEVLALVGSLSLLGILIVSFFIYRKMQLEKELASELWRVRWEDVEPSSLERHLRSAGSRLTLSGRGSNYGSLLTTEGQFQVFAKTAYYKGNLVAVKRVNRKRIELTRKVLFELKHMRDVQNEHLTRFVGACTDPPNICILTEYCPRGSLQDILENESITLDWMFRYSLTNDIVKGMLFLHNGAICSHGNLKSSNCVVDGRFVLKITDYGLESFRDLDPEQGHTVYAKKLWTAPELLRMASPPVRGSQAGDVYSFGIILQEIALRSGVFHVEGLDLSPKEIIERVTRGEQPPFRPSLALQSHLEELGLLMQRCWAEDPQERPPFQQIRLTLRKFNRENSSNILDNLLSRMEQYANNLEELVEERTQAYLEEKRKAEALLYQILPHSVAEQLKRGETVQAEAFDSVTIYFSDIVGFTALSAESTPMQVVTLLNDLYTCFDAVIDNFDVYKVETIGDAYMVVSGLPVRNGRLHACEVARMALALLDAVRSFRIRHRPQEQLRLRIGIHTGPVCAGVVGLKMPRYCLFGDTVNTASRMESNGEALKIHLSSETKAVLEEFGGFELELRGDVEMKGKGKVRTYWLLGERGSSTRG
Method in brief: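 cGMP-sensor HEK293/hNpr1 cells, 1500/well, plated overnight at 37C. 2% GloSensor reagent, 2 h RT. Compound (23 nL pin transfer) 30 min RT, baseline luminescence pre-read. 0.1 nM hNppA, 20 min RT, post-read.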

[4] = target: Atrial natriuretic peptide receptor 2 (Homo sapiens) (UniProt P20594); experiment: Natriuretic polypeptide receptor (hNpr2) antagonism - Pilot subtype selectivity assay (AID 1347050; calls by dose curve; also: potency is read from the fitted curve at half-maximal effect)
Sequence of Atrial natriuretic peptide receptor 2 (Homo sapiens) (P20594 whole entry, looked up): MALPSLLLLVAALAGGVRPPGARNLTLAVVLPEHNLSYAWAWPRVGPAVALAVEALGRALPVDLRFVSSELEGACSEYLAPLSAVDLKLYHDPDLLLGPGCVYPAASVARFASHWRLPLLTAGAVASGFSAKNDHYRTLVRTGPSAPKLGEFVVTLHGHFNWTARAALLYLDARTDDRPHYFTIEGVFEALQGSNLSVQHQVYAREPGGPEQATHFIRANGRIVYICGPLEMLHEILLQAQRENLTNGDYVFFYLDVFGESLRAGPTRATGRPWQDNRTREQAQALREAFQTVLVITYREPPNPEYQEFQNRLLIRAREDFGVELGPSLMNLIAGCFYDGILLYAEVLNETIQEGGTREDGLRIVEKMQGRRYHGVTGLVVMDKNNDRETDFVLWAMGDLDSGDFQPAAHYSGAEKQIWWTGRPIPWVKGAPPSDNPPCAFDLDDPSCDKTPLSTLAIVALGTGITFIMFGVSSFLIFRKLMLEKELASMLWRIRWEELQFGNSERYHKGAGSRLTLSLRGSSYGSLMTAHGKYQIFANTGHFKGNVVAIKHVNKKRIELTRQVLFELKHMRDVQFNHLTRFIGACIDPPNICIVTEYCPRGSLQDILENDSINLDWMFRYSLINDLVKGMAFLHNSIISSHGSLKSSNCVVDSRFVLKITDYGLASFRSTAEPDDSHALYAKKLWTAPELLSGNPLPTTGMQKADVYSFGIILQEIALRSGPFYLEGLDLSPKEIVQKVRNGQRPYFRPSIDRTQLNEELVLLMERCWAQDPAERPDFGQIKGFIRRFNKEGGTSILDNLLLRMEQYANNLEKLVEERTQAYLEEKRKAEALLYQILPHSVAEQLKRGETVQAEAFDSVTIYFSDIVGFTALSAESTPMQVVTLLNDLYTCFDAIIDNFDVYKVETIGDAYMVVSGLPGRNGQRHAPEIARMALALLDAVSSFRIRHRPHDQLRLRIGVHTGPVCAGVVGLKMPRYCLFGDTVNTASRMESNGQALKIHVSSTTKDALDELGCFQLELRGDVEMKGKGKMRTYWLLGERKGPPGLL
Method in brief: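 Luminescence from a genetically encoded cGMP luciferase biosensor in hNpr2-expressing HEK293 cells is read before and 20 min after adding 1 nM hNppC. Test compounds, in interplate 1:5 titrations, are added 30-50 min ahead of the agonist.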

[5] = NS1 protein of Zika virus - qHTS assay to identify small molecule inhibitors in human HEK 293 cells (AID 1347053); also: nearly all actives have a fitted effect of over 55% in size
Method in brief: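 In this cell-based screen, HEK 293 cultures received compound for one hour before Zika MR766 at MOI = 0.5. NS1 was quantified 24 hours later by TR-FRET, normalized to virus-free wells and infected wells.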

[6] = target: T1, Tyrosine-protein phosphatase non-receptor type substrate 1 (Homo sapiens) + Leukocyte surface antigen CD47 (Homo sapiens) (UniProt P78324+Q08722); experiment: CD47-SIRPalpha protein protein interaction - LANCE assay qHTS validation (AID 1347057; active = well fitted curve in the direction sought with a large enough effect in the signal ratio, with a control signal flat, not every such curve was filed as active; the % refers to the signal ratio)
T1 sequence (P78324 whole entry, looked up, the tested form may be a part): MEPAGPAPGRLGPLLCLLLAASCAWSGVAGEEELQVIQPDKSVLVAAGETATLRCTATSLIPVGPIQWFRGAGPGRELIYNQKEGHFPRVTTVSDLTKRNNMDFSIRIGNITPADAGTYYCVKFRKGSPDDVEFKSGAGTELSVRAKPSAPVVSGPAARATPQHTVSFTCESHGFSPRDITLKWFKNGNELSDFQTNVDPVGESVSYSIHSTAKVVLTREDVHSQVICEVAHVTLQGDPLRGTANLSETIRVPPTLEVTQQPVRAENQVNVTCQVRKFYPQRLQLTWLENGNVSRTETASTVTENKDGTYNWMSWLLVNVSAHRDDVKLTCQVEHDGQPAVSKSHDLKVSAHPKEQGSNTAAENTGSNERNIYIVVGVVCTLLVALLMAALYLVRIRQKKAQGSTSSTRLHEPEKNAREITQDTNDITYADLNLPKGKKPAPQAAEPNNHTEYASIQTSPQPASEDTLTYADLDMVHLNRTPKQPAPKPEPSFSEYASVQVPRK
T1 sequence (Q08722 whole entry, looked up, the tested form may be a part): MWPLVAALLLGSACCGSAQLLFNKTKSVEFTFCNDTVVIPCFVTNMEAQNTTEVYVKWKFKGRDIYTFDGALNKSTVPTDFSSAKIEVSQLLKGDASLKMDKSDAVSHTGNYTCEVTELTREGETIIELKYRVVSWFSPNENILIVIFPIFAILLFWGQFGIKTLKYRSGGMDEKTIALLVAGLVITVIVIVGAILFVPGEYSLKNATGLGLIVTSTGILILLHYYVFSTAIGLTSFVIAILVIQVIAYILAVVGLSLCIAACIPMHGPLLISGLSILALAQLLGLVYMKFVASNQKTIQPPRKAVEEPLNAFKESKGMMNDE
Method in brief: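 Inhibition of soluble CD47/SIRPalpha ectodomain association by titrated compounds, measured as 665/615 nm time-resolved FRET ratio after sequential 30 min room-temperature incubations.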

[7] = target: T1, Tyrosine-protein phosphatase non-receptor type substrate 1 (Homo sapiens) + Leukocyte surface antigen CD47 (Homo sapiens); experiment: CD47-SIRPalpha protein protein interaction - HTRF assay qHTS validation (AID 1347058; active = well fitted curve in the direction sought with a large enough effect in the signal ratio, not every such curve was filed as active; the % refers to the signal ratio)
Method in brief: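 Soluble extracellular domains (6His-CD47, Avi-tag-biotinylated SIRPalpha) in PBS pH 7.4 with 0.05% IGEPAL CA-630. Compounds were preincubated 30 min at RT with CD47 and anti-His-Eu, then SIRPalpha and SAV-XL665 were added. TR-FRET 665/615 ratio.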

[8] = P-glycoprotein substrates identified in KB-8-5-11 adenocarcinoma cell line, qHTS therapeutic library screen (AID 1346987); also: nearly all actives have a fitted effect of over 65% in size
Method in brief: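 Compounds are pinned in dose-response onto KB-8-5-11 cells (500 cells/well, colchicine-free medium) and left 72 h at 37 degree C. CellTiter-Glo luminescence then yields AC50 values.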

[9] = qHTS profiling of the MIPE4 collection as inhibitors of Plasmodium falciparum (DD2) proliferation (AID 743345; call rule not given here); conditions: P. falciparum Dd2 in erythrocytes, SYBR Green DNA, 72 h; at 28.5 µM (top of the series)
Method in brief: (§1)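 Parasite DNA was quantified by SYBR Green I fluorescence (ex 485, em 535 nm) after overnight lysis in saponin/Triton buffer at room temperature. Cultures at 0.3% parasitemia and 2.5% hematocrit were first exposed to compound for 72 h at 37 C; signals were normalised to artemisinin (0.29 uM) and vehicle wells.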

[10] = qHTS profiling of the MIPE4 collection as inhibitors of Plasmodium falciparum (HB3) proliferation (AID 743347; call rule not given here); conditions: P. falciparum HB3 in erythrocytes, SYBR Green DNA, 72 h; at 28.5 µM (top of the series)
Method in brief: as §1

[11] = qHTS assay to identify small molecule inhibitors of chordoma cells - UCH-1 (AID 1259355); also: nearly all actives have a fitted effect of over 55% in size
Method in brief: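 Screening used approved and investigational drugs in 15-point titration against 800 seeded cells per well. A fixed combination of auranofin with camptothecin, doxorubicin, rubitecan and topotecan followed compound addition, and growth was scored by CellTiter-Glo after 48hr.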

[12] = qHTS assay for cell viability of the p53RE-bla HCT-116 cell line (AID 743292); also: nearly all actives have a fitted effect of over 55% in size
Method in brief: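 ATP-based luminescent viability (CellTiter-Glo, 30 min RT) after 16 h compound treatment at 37 C of p53RE-bla HCT-116 cells, seeded at 4,000 cells/well and rested 5 h before dosing.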

[13] = qHTS assay for measurement of the activity of small molecule inhibitors on Zika virus induced Caspase-3 activity in human astrocytoma cells (AID 1224859)
Method in brief: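 SNB-19 astrocytoma cells, 250/well, pretreated 1 h with compounds, then Zika virus at 2 FFU/cell for 6 h at 37 C; Caspase-Glo 3/7 luminescence after 30 min; percent inhibition normalised to uninfected and infected controls.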

[14] = qHTS assay to identify small molecule inhibitors of chordoma cells - UCH-2 (AID 1259356)

C[N+]1(C)CCOC(O)(c2ccc(-c3ccc(C4(O)C[N+](C)(C)CCO4)cc3)cc2)C1 (stereo not drawn)
inactive: Potency [1] | Potency [2] | Potency [3] | Potency [4] | outcome [5] | Potency [6] | outcome [7]

NC(=O)c1cc(N2CC2)c([N+](=O)[O-])cc1[N+](=O)[O-]
inactive: Potency [1] | Potency [2] | Potency [3] | Potency [4] | outcome [5] | Potency [6]

[Cl-].[Cl][Pt].[NH2-].[NH2-].c1ccncc1
inactive: Potency [1] | outcome [5]

CN1CCC[C@@H]1Cc1c[nH]c2ccc(Nc3ncccc3[N+](=O)[O-])cc12
inactive: Potency [1] | Potency [8] | outcome [5]

CN1CCc2cc(O)cc3c2[C@H]1Cc1ccc(O)c(O)c1-3
inactive: Potency [1] | Potency [2] | Potency [3] | Potency [4] | outcome [5]

CC(C)(C)OC(=O)NC1[C@H]2CNC[C@@H]12 (stereo partly drawn)
inactive: Potency [1] | outcome [5] | Potency [6] | outcome [7]

CN1CC[C@@]2(C)c3cc(OC(=O)Nc4ccccc4)ccc3N(C)[C@@H]12
active: Potency [1] 10 µM
inactive: Potency [2] | Potency [3] | Potency [4] | outcome [5] | Potency [6]

O=C1/C(=C/c2ccccc2)C[C@@]2(O)[C@H]3Cc4ccc(O)c5c4[C@@]2(CCN3CC2CC2)[C@H]1O5
inactive: Potency [1] | Potency [6]

COc1ccc(OC)c(C(O)C(C)N)c1 (stereo not drawn)
inactive: Potency [1] | Potency [2] | Potency [3] | Potency [4] | outcome [5] | Potency [6] | outcome [7]

NC(CCCCCP(=O)(O)O)C(=O)O (stereo not drawn)
inactive: Potency [1] | Potency [2] | Potency [3] | Potency [4] | outcome [5] | Potency [6] | outcome [7]

NC(N)=NOCC[C@H](N)C(=O)O
inactive: Potency [1] | Potency [2] | Potency [3] | Potency [4]

O=[N+]([O-])/C=C/c1ccc2c(c1)OCO2
active: Potency [2] 1.47 µM | Potency [3] 2.39 µM | Potency [4] 1.47 µM
inactive: Potency [1] | Potency [6]

CCCN1CCc2cc(O)cc3c2[C@H]1Cc1ccc(O)c(O)c1-3
inactive: Potency [1] | Potency [3] | Potency [4] | outcome [5]

Cc1c2ccncc2c(C)c2c1[nH]c1ccccc12
active: Potency [3] 10.7 µM | Potency [4] 5.21 µM
inactive: Potency [1] | Potency [2] | Potency [6] | outcome [7]

CC12NC(Cc3ccccc31)c1ccccc12 (stereo not drawn)
inactive: Potency [1] | Potency [2] | Potency [3] | Potency [4] | outcome [5] | Potency [6] | outcome [7]

Nc1cc2c(ncn2CCOCP(=O)(O)O)c(=O)[nH]1
inactive: Potency [1] | outcome [5] | Potency [6] | outcome [7]

C[N+]1(C)[C@@H]2CC(OC(=O)[C@H](CO)c3ccccc3)C[C@H]1[C@H]1O[C@@H]12 (stereo partly drawn)
86.8%: growth, % of control [10]
inactive: Potency [1]
91.7%: parasite growth remaining, % of DMSO control (lower = more inhibition) [9]

N[C@@H](Cn1oc(=O)[nH]c1=O)C(=O)O
inactive: Potency [1] | Potency [3] | Potency [4] | outcome [5] | Potency [6]

CCn1cnc2c(Nc3cccc(Cl)c3)nc(N[C@@H]3CCCC[C@@H]3N)nc21
inactive: Potency [1] | Potency [2] | Potency [3] | Potency [6] | outcome [7]

O=P(O)(O)C(Cl)(Cl)P(=O)(O)O
inactive: Potency [1] | Potency [11] | Potency [8]

CCS(=O)(=O)Nc1cccc(C(=C2CCCCC2)c2cnc[nH]2)c1
inactive: Potency [1] | Potency [2] | Potency [4] | outcome [5] | Potency [6] | outcome [7]

NCC(CP(=O)(O)O)c1ccc(Cl)cc1 (stereo not drawn)
inactive: Potency [1] | Potency [2] | Potency [3] | Potency [4] | outcome [5] | Potency [6]

O=C(NC1CN2CCC1CC2)c1cc2ccoc2cn1 (stereo not drawn)
inactive: Potency [1] | outcome [5] | Potency [6] | outcome [7]

CCCN(CCC)C1Cc2cc(OC)c(OC)cc2C1
inactive: Potency [1] | Potency [2] | Potency [4] | outcome [5] | Potency [6] | outcome [7]

NCCCP(=O)(O)O
inactive: Potency [1] | Potency [2] | Potency [3] | Potency [4] | outcome [5] | Potency [6] | outcome [7]

NNC(N)=O
inactive: Potency [12] | Potency [1] | Potency [2] | Potency [3] | Potency [4] | outcome [5] | Potency [6] | outcome [7]

Clc1cc(I)cc(Cl)c1NC1=NCCN1
inactive: Potency [1] | Potency [2] | Potency [3] | Potency [4] | outcome [5] | Potency [6] | outcome [7]

CC(=O)NBr
inactive: Potency [1] | Potency [2] | Potency [3] | Potency [4] | outcome [5] | Potency [6] | outcome [7]

CCCN1CCCC2Cc3[nH]ncc3CC21 (stereo not drawn)
inactive: Potency [11]

C=CCN(C1=NCCN1)c1c(Cl)cccc1Cl
inactive: outcome [13] | Potency [11] | Potency [8] | Potency [2] | Potency [3] | Potency [4]

CC(C)[C@@]1(NC(=O)[C@@H]2C[C@@H]3c4cccc5[nH]cc(c45)C[C@H]3N(C)C2)O[C@@]2(O)[C@@H]3CCCN3C(=O)[C@H](Cc3ccccc3)N2C1=O
inactive: outcome [13] | Potency [11] | Potency [14] | Potency [8] | Potency [2] | Potency [3] | Potency [4]

CCNC(=O)[C@H]1O[C@@H](n2cnc3c(N)ncnc32)[C@H](O)[C@@H]1O
inactive: outcome [13] | Potency [2] | Potency [3] | Potency [4] | outcome [5] | Potency [6] | outcome [7]

O=c1c2ccccc2[se]n1-c1ccccc1
inactive: Potency [11]

CN(N=O)c1cc(O)ccc1O
inactive: outcome [13] | Potency [3] | outcome [5] | Potency [6]

C[C@@H](Cc1ccccc1)NCCC(c1ccccc1)c1ccccc1
inactive: Potency [11]
